Compound activity as filed in PubChem.
An excerpt weighted towards active compounds, which were near 5.9% of everything screened.
AHR act – AHR activators, primary screen, cell-based, luminescence, luciferase reporter, human; activation, % at 5 µM; AHR-responsive luciferase reporter cells; Aryl hydrocarbon receptor (Homo sapiens), P35869; actives 2.5% (n = 320,000); in the data active means activation above about 47%;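 further: 0% = vehicle wells and 100% = reference agonist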
HSP90 inh – HSP90 inhibitors, primary screen, cell lysate, luminescence; Heat shock protein HSP 90 (rabbit reticulocyte lysate; luciferase refolding); Rabbit reticulocyte lysate, luciferase refolding luminescence, 3 h; inhibition, % at 5.6 µM; actives 0.91% (n = 290,000); AID 1789, 2009;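 active means inhibition above the screen-wide mean plus 3 SD, computed separately per campaign, cut at about 16% in these data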;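 further: 0% = DMSO wells and 100% = 60 µM geldanamycin wells; inhibitors lower the luminescence because luciferase stays unfolded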
FXN GAA850 act – FXN promoter activators, primary screen, cell-based, luciferase luminescence, HEK293 lucGAA850; HEK293 lucGAA850 FXN promoter luciferase reporter, 24 h; percent of 10 µM SAHA response; actives 0.56% (n = 360,000); activation, % at 6 µM;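 active means activation above the average of all compounds screened plus 3 SD, cutoff fixed separately per campaign, cut at about 7.5% in these data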;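 further: 0% = DMSO wells and 100% = 10 µM SAHA wells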
HSF1 inhib – HSF1 inhibitors in luciferase reporter cells, primary screen, cell-based, NIH3T3, luminescence. actives 0.77% (n = 300,000). activity change, negative = inhibition, % at 7.5 µM (by protocol). NIH3T3-HGL HSE-luciferase, MG132-induced, luminescence 8 h; hits give low values;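 active means more than half of replicate wells show activity change below -50%, luminescence cut by over half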;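 further: luciferase reports HSF-1 transcriptional activity via heat shock element; 0% = median of DMSO wells and -100% = zero luminescence signal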
NR0B1 inh – DAX1 (NR0B1) inhibitors, primary screen, cell-based, HEK293, Gal4-DAX1, luciferase luminescence; Nuclear receptor subfamily 0 group B member 1 (Homo sapiens), P51843; HEK293 Gal4-DAX1 luciferase reporter; inhibition, % at 6.75 µM; actives 0.99% (n = 340,000); AID 504766, 2011;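 active means inhibition above the mean over all tested compounds plus 3 SD, cut at about 4.2% in these data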;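 further: 0% = DAX1-transfected cells with DMSO and 100% = empty-vector control cells with DMSO; inhibition shows as a rise in luminescence from relieved DAX1 repression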
Target sequence (P51843 207-470 limits assumed): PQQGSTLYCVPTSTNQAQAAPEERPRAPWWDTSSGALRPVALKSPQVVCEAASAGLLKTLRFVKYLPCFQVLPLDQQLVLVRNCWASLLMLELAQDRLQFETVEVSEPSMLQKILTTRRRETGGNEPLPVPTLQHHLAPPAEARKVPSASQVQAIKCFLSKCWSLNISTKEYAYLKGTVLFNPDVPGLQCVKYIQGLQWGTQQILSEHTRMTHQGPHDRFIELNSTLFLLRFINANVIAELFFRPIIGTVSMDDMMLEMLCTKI
HSF-1 act – HSF-1 activators, primary screen, NIH3T3-HGL cells, MG132 stress, luminescence, single point. NIH3T3-HGL HSF-1 luciferase reporter, 8 h; 100% = twice DMSO control signal. activation, % at 9 µM. actives 1.7% (n = 300,000);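 active means mean replicate activation of at least 50% with a set share of replicates each reaching 50%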;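 further: 0% = median of the neutral control wells and 100% = twice that signal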
* hit, by the source's call; / = no result shown.

SMILES	AHR act	HSP90 inh	FXN GAA850 act	HSF1 inhib	NR0B1 inh	HSF-1 act
Nc1nc(SCC(=O)N2CCCCCC2)[nH]c(=O)c1NC(=O)c1ccco1	-1	-3	-1	/	1	/
CCCCNC(=S)Nc1cccc(S(=O)(=O)NC2=NCCC2)c1	-1	/	1	-2	1	-8
OC(c1cccc(Cl)c1)c1nc(-c2ccc(F)c(Cl)c2)cs1 (stereo unspecified)	/	/	1	/	/	/
O=C(Cn1nc(-c2ccccc2Cl)ccc1=O)Nc1ccccc1-c1ccccc1	4	2	2	14	-1	53*
COc1ccc(NC(=O)CCN2CCN(S(=O)(=O)c3ccc(OC)cc3)CC2)cc1	2	4	-2	-91*	0	-94
CC1=NC(=O)C(N=Nc2cccc(C(=O)O)c2)N1c1ccccc1 (stereo unspecified)	-6	17*	-4	1	-4	7
Cc1ccc(OC(=O)c2ccc3nc(C)sc3c2)cc1	-1	3	/	-62*	/	-67
CC(NC(=O)CSc1nc(C2CC2)n(-c2ccccc2)n1)c1ccco1 (stereo unspecified)	0	/	0	/	-1	/
Cc1cc(C)cc(NC(=O)CN2C(=O)C3CC=CCC3C2=O)c1 (stereo unspecified)	9	/	2	/	0	/
CC(C)n1nccc1NC(=O)COC(=O)c1ccc(NC(N)=O)cc1	-1	/	0	/	-1	/
CC(On1c(-c2ccccc2)nc2ccc(Cl)cc21)C(=O)O (stereo unspecified)	3	-1	7	21	2	27
c1cncc(-c2nc(-c3ccc4c(c3)OCCO4)cs2)c1	4	16	4	32	4.6*	64*
O=[N+]([O-])c1ccccc1-c1ccc(/C=N/n2cnnc2)o1	30	-2	2	3	0	6
COc1ccc(/C=N/Nc2ccc([N+](=O)[O-])cc2)cc1Cn1cc([N+](=O)[O-])cn1	69*	0	-1	9	0	14
CC1(C(=O)Nc2ccc3c(c2)OCO3)CCN1C(=O)Cc1cccc2ccccc12 (stereo unspecified)	/	/	1	/	/	/
O=c1c2ccccc2nnn1COc1ccc(F)cc1Cl	-2	4	2	62	0	84*
CCOc1ccc(C(=O)OCC(=O)NCC2CCCO2)cc1 (stereo unspecified)	0	/	-1	/	2	/
O=C(/C=C/c1c(F)cccc1Cl)Nc1cccnc1	50*	3	3	22	3	34
O=C1C=C(c2ccccc2)CC(c2ccc(F)cc2)C1 (stereo unspecified)	2	/	0	13	0	26
COc1ccc(CC(=O)N/N=C/c2c(C)n(C)c3ccccc23)cc1OC	48*	6	-2	-5	/	-6
CC(C)OC(=O)CNc1n[nH]c(=S)[nH]c1=O	/	17*	2	1	-1	35
Cn1c(C(=O)Nc2ccccc2)cc2sccc21	56*	-2	5	19	4	36
Cc1cc(/C=C(\C#N)c2nc3ccccc3[nH]2)c(C)n1C	55*	-2	2	24	0	46
COc1ccccc1Nc1ccc2nonc2c1[N+](=O)[O-]	1	3	3	-45	-1	-54
O=C(NCc1ccccc1Cl)C1CCN(S(=O)(=O)N2CCCCCC2)CC1	-2	2	4	5	4.8*	16
SMILES	AHR act	HSP90 inh	FXN GAA850 act	HSF1 inhib	NR0B1 inh	HSF-1 act
Cc1nn(C2CCS(=O)(=O)C2)c(Cl)c1/C=C/C(=O)OCC(=O)Nc1ccc2c(c1)OCO2 (stereo unspecified)	1	1	1	1	0	5
Clc1ccc(SCc2cn3ccsc3n2)cc1	-4	0	2	73	2	111*
COC(=O)C1=C(C)N(CCc2cc(OC)c(OC)c(OC)c2)C(=O)N[C@H]1c1ccc(Br)cc1	1	0	/	5	/	24
CCCCC(CC)c1nnc(NC(=O)c2cccs2)s1 (stereo unspecified)	/	4	2	-1	1	-12
Cc1nn(-c2ccccn2)c2nc(-c3cccs3)cc(C(=O)NCc3ccco3)c12	-3	-2	1	8	-2	3
O=C(/C=C/c1cccs1)N1CCc2ccccc21	54*	13	3	6	1	20
NC(CSC(c1ccccc1)(c1ccccc1)c1cccc2ccccc12)C(=O)O (stereo unspecified)	/	/	1	/	4.5*	/
COc1ccc(N2CCN(C(=O)c3cccc(S(=O)(=O)N4CCc5ccccc54)c3)CC2)cc1	3	/	-2	/	-3	/
CCC(=O)Nc1ccc(Cl)c(NC(=O)c2ccccc2OC)c1	51*	2	1	4	-1	14
Cc1cc(N=O)c(C)cc1O	/	/	-1	/	/	/
COc1ccc(Cl)cc1Nc1nc(C)cc(C)c1C(N)=O	59*	-2	3	5	0	16
CC(C)c1ccc(NC(=O)CCNS(=O)(=O)c2ccc3[nH]c(=O)oc3c2)cc1	-1	-1	1	3	-1	12
Cn1c(CSc2ccccc2)c(C#N)c2ccccc21	-6	-2	2	29	1	90*
CCOC(=O)Nc1ccc2c(c1)N(C(=O)CN(CC)CC)c1ccccc1CC2	/	3	-1	-18	2	-35
COCCn1c(SCC(=O)Nc2cccc(F)c2)nc2c([nH]c3ccccc32)c1=O	65*	2	2	5	0	5
CCOC(=O)c1ccc(NC(=O)Oc2ccccc2)cc1	-2	-4	-1	-51*	1	-63
O=C(Nc1ccc(S(=O)(=O)NCc2ccccc2)cc1)Nc1ccc2c(c1)OCO2	52*	-1	-1	11	-1	11
CC(Nc1ncnc2sccc12)c1ccccc1 (stereo unspecified)	-8	2	-5	-81*	-2	-84
Cc1ccc(C2=NS(=O)(=O)N(C)C(C(=O)Nc3ccc4c(c3)OCO4)=C2)cc1	53*	3	0	-3	2	-1
CCOC(=O)c1ccc(NC(=O)c2ccc(NS(C)(=O)=O)cc2)cc1	0	1	0	5	-1	8
CCCCSc1nc(N)nc2c1ncn2C1OC(CO)C(O)C1O (stereo unspecified)	/	/	2	/	/	/
CCn1nnnc1NC(=O)c1ccc2ccccc2c1	1	0	2	-11	2	7
